{"source": "PubChem BioAssay (NCATS)", "note": "Results filed as inconclusive are left out. Unmarked numbers belong to inactive results. Activity calls are given as the source filed them. The call rests on the fitted dose curve; in most records, active means well fitted cell-killing curve with a large enough effect; inconclusive means small, poorly fitted or top-dose-only effect; inactive means no such curve, though single readings can be large or run the other way. Potency means the concentration at half of the fitted maximal effect.", "data": [{"assay": "qHTS of pediatric cancer cell lines to identify multiple opportunities for drug repurposing: Primary screen for NB-EBc1 cells (AID 1347095)", "conditions": "NB-EBc1 neuroblastoma viability, CellTiter-Glo luminescence, 48 h; series mostly up to 46 µM; activity change, negative = cytotoxic: at the top concentration", "from_the_text": "Drug repurposing or repositioning has been offered as a strategy for drug development in oncology programs. This approach has special potential for childhood cancers and other rare or orphan diseases, where the expected return on new drug development has been a disincentive to pharmaceuticals. […] In this project we exploit the poly-pharmacology of drugs to discover new indications via phenotypic screening of a panel of 19 well-characterized cell lines derived from solid tumors seen in children and adolescents. The goal is to identify approved drugs with previously unrecognized anticancer properties that has the potential to reveal new mechanisms and biological processes involved in carcinogenesis or drug resistance. We employed a titration-based paradigm (quantitative high-throughput screening or qHTS), where all compounds were tested at multiple concentrations for their effect on cell viability. Concentration-response curves (CRCs) were derived directly from the primary screen, and both potency and efficacy values were used to identify compounds with robust bioactivity profiles. We screened the NIH Chemical Genomics Center (NCGC) Pharmaceutical Collection (NPC) and Mechanism Interrogation Plate (MIPE) small molecule collections of approved and investigational compounds against these cell lines; and measured metabolically active cells after 48 hours of compound treatment as a proxy for cell viability. […] Assay Submitter: Nathalia J. Martinez, National Center for Advancing Translational Sciences, National Institutes of Health, Rockville, MD, USA; email: natalia.martinez@nih.gov Shen, M et al. Quantitative high-throughput phenotypic screening of pediatric cancer cell lines identifies multiple opportunities for drug repurposing. Oncotarget 2017 Dec 19;9(4):4758-4772. PMID 29435139.\nThe cells were obtained from University of North Carolina (UNC), Pediatric Preclinical Testing Program (PPT), and Coriell Institute (CI). qHTS cell viability assay: Cells were assayed in growth media at a density of 500-1,000 cells/well. Five microliters of cells were dispensed into 1,536-well, white, solid-bottom, TC-treated plates (Greiner Bio One) using a multidrop dispenser and incubated at 37 degrees C, 5% CO2, under a humidified atmosphere for 5 hours. Twenty-three nanoliters of compounds and controls (neutral control DMSO or positive control bortezomib at final concentration of 2.3 µM) were subsequently transferred by Kalypsys pintool. For primary screens, the MIPE collection was tested at 11-point dilutions (final concentrations range from 0.78 nM to 46 µM) and the NPC collection at 8-point dilutions (final concentrations range from 0.59 nM to 46 µM). Compounds tested in follow-up screens were assayed at 11-point dilutions. Cells were incubated for 48 hours, followed by addition of 3 µL of CellTiter-Glo (Promega). After a 15 min incubation at room temperature, samples were analyzed for luminescence intensity using a ViewLux High-throughput CCD imager equipped with clear filters.", "values": [{"smiles": "O=C(O)C1CCC1", "activity change, negative = cytotoxic": "24.9%"}, {"smiles": "CN1CCC(=C2c3ccccc3CCc3cccnc32)CC1", "activity change, negative = cytotoxic": "6.03%"}, {"smiles": "CCS(=O)(=O)c1ccc(OC)c(C(=O)OC)c1", "activity change, negative = cytotoxic": "15.6%"}, {"smiles": "O=C(C1CCCCC1)N1CC(=O)N2CCCc3ccccc3C2C1", "note": "(stereo not given)", "activity change, negative = cytotoxic": "35.8%"}, {"smiles": "Cc1ccc(C(=O)C(=O)O)cc1C", "activity change, negative = cytotoxic": "12.9%"}, {"smiles": "CC(=O)N1CCN(c2ccc(O)cc2)CC1", "activity change, negative = cytotoxic": "-0.424%"}, {"smiles": "CC(C)C(C)(C)C(C)(C)C(C)(C)S", "activity change, negative = cytotoxic": "24.8% [at 92.7 µM]"}, {"smiles": "CCN(CC)CCN", "activity change, negative = cytotoxic": "20.3%"}, {"smiles": "O=C(O)CCCC[C@@H]1SC[C@@H]2NC(=O)N[C@@H]21", "activity change, negative = cytotoxic": "10.6%"}, {"smiles": "COc1cc(/C=C/C(N)=O)cc(OC)c1OC", "activity change, negative = cytotoxic": "19.3%"}, {"smiles": "Cc1nc(N)nc(N)c1-c1ccc(Cl)c(Cl)c1", "Potency": "0.422 µM (active)"}, {"smiles": "O=C(O)[C@H](O)[C@@H](O)[C@H](O[C@@H]1O[C@H](CO)[C@H](O)[C@H](O)[C@H]1O)[C@H](O)CO", "activity change, negative = cytotoxic": "9.39%"}, {"smiles": "O=C(CCCCC(=O)Nc1c(I)cc(I)c(C(=O)O)c1I)Nc1c(I)cc(I)c(C(=O)O)c1I", "activity change, negative = cytotoxic": "22.2%"}, {"smiles": "OC1(c2ccccc2)CCNCC1", "activity change, negative = cytotoxic": "3.77%"}, {"smiles": "CCCCC(CC)COC(=O)c1ccccc1C(=O)O", "note": "(stereo not given)", "activity change, negative = cytotoxic": "20.5% [at 92.7 µM]"}, {"smiles": "C[C@H]1NCc2cc(-c3ccc4c(=O)c(C(=O)O)cn(C5CC5)c4c3OC(F)F)ccc21", "activity change, negative = cytotoxic": "59.1% [at 16.1 µM]"}, {"smiles": "Nc1nc(=O)n([C@@H]2O[C@H](CO)[C@@H](O)[C@@H]2F)cc1I", "activity change, negative = cytotoxic": "-16.8%"}, {"smiles": "C[C@@H](O[C@H]1OCCN(Cc2n[nH]c(=O)[nH]2)[C@H]1c1ccc(F)cc1)c1cc(C(F)(F)F)cc(C(F)(F)F)c1", "Potency": "18.8 µM (active)"}, {"smiles": "COCCc1ccc(OCC2CO2)cc1", "note": "(stereo not given)", "activity change, negative = cytotoxic": "-1.81%"}, {"smiles": "CCN1CCCC1CN", "note": "(stereo not given)", "activity change, negative = cytotoxic": "6.73%"}, {"smiles": "Nc1c2ccccc2nc2ccccc12", "Potency": "3.76 µM (active)"}, {"smiles": "CC[N+](CC)(CC)CCOC(=O)C(C1CCCC1)C1CCCC1", "activity change, negative = cytotoxic": "15.8%"}, {"smiles": "CC[N+]1(CC)CCC(=C(c2ccccc2)c2ccccc2)C1C", "note": "(stereo not given)", "activity change, negative = cytotoxic": "16.6%"}, {"smiles": "O=[N+]([O-])c1nccn1CO[C@@H](CO)[C@H](O)CO", "activity change, negative = cytotoxic": "38.7%"}, {"smiles": "CC(C(O)c1ccccc1)N(C)CCOC(c1ccccc1)c1ccccc1", "note": "(stereo not given)", "activity change, negative = cytotoxic": "-19.3%"}, {"smiles": "CC(C)(C)c1ccc(O)c(O)c1", "Potency": "6.11 µM (active)"}, {"smiles": "CSc1ccc(/C=C2/C(C)=C(CC(=O)O)c3cc(F)ccc32)cc1", "activity change, negative = cytotoxic": "14.9%"}, {"smiles": "COC(=O)c1ccc(NC(C)=O)cc1OC", "activity change, negative = cytotoxic": "18.9%"}, {"smiles": "Cc1cccc(OCC(O)CNC(C)(C)C)c1C", "note": "(stereo not given)", "activity change, negative = cytotoxic": "3.5%"}, {"smiles": "O=P(O)(O)OCC(O)CO", "note": "(stereo not given)", "activity change, negative = cytotoxic": "22.2%"}, {"smiles": "O=C1Nc2cc(Cl)ccc2Oc2ccccc21", "activity change, negative = cytotoxic": "-3.04%"}, {"smiles": "NCC(=O)O", "activity change, negative = cytotoxic": "20% [at 16.1 µM]"}, {"smiles": "COC(=O)c1cc(Cl)ccc1OC", "activity change, negative = cytotoxic": "23.6%"}, {"smiles": "COC(=O)C1=C(C)NC(COC(N)=O)=C(C(=O)OC(C)C)C1c1cccc(Cl)c1Cl", "note": "(stereo not given)", "activity change, negative = cytotoxic": "-3.52%"}, {"smiles": "CN1N=C(C(N)=O)CCC1=O", "activity change, negative = cytotoxic": "14.9%"}, {"smiles": "CN1CCC(Nc2ncc3ncnc(Nc4ccc(F)c(Cl)c4)c3n2)CC1", "activity change, negative = cytotoxic": "-6.95%"}, {"smiles": "C[C@@H](C1=C(CCN(C)C)Cc2ccccc21)c1ccccn1", "activity change, negative = cytotoxic": "4.74%"}, {"smiles": "CC(C)C[C@H](NC(=O)CNC(=O)[C@H](Cc1ccc(O)cc1)NC(=O)[C@H](CO)NC(=O)[C@H](Cc1c[nH]c2ccccc12)NC(=O)[C@H](Cc1cnc[nH]1)NC(=O)[C@@H]1CCC(=O)N1)C(=O)N[C@@H](CCCN=C(N)N)C(=O)N1CCC[C@H]1C(=O)NCC(N)=O", "note": "(stereo in doubt)", "activity change, negative = cytotoxic": "9.11%"}, {"smiles": "Cc1cnc(NS(=O)(=O)c2ccc(N)cc2)nc1", "activity change, negative = cytotoxic": "14.6%"}, {"smiles": "Nc1c(NC/C=C\\COc2cc(CN3CCCCC3)ccn2)c(=O)c1=O", "activity change, negative = cytotoxic": "12.3% [at 16.1 µM]"}]}]}
